Drawing on PubChem BioAssay (NCATS), this text covers Potency for 29 molecules.

Results filed as inconclusive are left out. Calls of active or inactive are those of the source. Unless noted, the call rests on the fitted dose curve; in most records, active means well fitted curve in the direction sought with a large enough effect; inconclusive means small, poorly fitted or top-dose-only effect, or another doubt; inactive means no such curve, though single readings can be large; an effect the other way counts as inactive or inconclusive.

Test [1] deals with Peptidyl-prolyl cis-trans isomerase NIMA-interacting 1 (Homo sapiens) (UniProt Q13526). Briefly: qHTS Validation Assay to Find Inhibitors of Pin1 (AID 504536; active means well fitted inhibition curve with a large enough effect in the polarisation, with a control signal flat, not every such curve was filed as active; the % refers to the polarisation; further: potency means the concentration at half of the fitted maximal effect). The method in brief: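 Fluorescence polarization competition: compounds (titration) displace HiFluor-488-labeled Pin1-1b peptide from Pin1 (0.3 uM final) in pH 7.5 HEPES buffer with DTT, 10 min at room temperature; %Activity normalized to no-enzyme wells, curves fitted.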
Peptidyl-prolyl cis-trans isomerase NIMA-interacting 1 (Homo sapiens), sequence (Q13526 whole entry, looked up): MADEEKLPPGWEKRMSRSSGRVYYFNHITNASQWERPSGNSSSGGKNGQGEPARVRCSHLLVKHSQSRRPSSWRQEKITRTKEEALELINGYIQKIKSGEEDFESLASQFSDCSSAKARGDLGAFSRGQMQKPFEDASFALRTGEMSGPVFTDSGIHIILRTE

The target in test [2] is Phosphoglycerate kinase, glycosomal (Trypanosoma brucei brucei) (UniProt P07378). Briefly: qHTS Validation Assay to Find Inhibitors of Phosphoglycerate Kinase (AID 504547). The method in brief:
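Substrate/PGK mix plus compound; reaction started with GAPDH (100nM final) to form 1,3-BPG; 60 min RT; Kinase-Glo Plus 10 min; luminescence. TEA 100mM pH 7.6, MgCl2 5mM, Tween-20 0.01%.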

Test [3] addresses phosphoglycerate mutase (Leishmania major) (UniProt Q4Q090). Description: qHTS Validation Assay to Find Inhibitors of Phosphoglycerate Mutase (AID 504548).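 Further: end-point luminescence from Kinase-GloPlus after the PGAM reaction; series mostly up to about 58 µM.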 As to conditions: Potency: inhibition qHTS. The method in brief: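 Inhibition of L. major PGAM was assessed by Kinase-GloPlus luminescence following a 45-minute room-temperature reaction with enzyme at 1.25nM final.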
In test [4] the target is Ubiquitin carboxyl-terminal hydrolase 1 (Homo sapiens) (UniProt O94782). Description: Inhibitors of USP1/UAF1: Pilot qHTS (AID 504865). Further: nearly all actives have a fitted effect of over 35% in size. Further: potency means the concentration at half of the fitted maximal effect. In short, it runs like this:
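USP1/UAF1 complex (1nM) preincubated with compound 15 min at room temperature, then Ub-Rho substrate (150nM final) added. Fluorescence read kinetically at 480/540 nm, 6 reads every 60 seconds. Buffer: 50mM HEPES pH 7.8, 0.5mM EDTA, 0.1 mg/ml BSA, 1mM TCEP, 0.01% Tween-20.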
A general note: qHTS replaces the single test concentration by a dilution series.

Test [5] is described as follows: qHTS for Inhibitors of ATXN expression: Validation of Cytotoxic Assay (AID 588349).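 Further: cells exposed to compound for 72 hr.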 Further: potency means the concentration at half of the fitted maximal effect. In short, it runs like this: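 HEK293, compound dose series, 72 hr / 37 degrees C; viability via CellTiter Glo (intracellular ATP).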
The nature of test [6]: qHTS for Inhibitors of ATXN expression: Validation (AID 588378). Further: nearly all actives have a fitted effect of over 75% in size. Further: potency means the concentration at half of the fitted maximal effect. In short, it runs like this: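 Luminescence from an ATXN2-FFLuc reporter in HEK293 cells served as read-out after 24 h compound treatment at 37 degrees C; CellTiter-Fluor fluorescence was recorded first to assess viability.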

phosphoglycerate mutase (Leishmania major), sequence (Q4Q090 1-553): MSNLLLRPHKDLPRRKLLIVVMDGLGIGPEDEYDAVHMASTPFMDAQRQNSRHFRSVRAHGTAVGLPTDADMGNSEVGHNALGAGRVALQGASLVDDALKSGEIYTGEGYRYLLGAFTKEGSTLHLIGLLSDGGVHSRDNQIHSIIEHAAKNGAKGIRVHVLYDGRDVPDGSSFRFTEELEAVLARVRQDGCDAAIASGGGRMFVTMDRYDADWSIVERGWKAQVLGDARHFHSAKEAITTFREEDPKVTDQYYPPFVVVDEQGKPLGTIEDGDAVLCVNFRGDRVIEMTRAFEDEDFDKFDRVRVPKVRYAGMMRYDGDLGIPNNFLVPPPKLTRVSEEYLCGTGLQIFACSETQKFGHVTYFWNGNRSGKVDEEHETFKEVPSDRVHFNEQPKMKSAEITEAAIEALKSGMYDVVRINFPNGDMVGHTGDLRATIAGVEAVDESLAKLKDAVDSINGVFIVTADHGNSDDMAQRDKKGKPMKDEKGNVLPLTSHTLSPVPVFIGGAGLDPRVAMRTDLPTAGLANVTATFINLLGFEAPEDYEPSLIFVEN
Ubiquitin carboxyl-terminal hydrolase 1 (Homo sapiens), sequence (O94782 whole entry, looked up): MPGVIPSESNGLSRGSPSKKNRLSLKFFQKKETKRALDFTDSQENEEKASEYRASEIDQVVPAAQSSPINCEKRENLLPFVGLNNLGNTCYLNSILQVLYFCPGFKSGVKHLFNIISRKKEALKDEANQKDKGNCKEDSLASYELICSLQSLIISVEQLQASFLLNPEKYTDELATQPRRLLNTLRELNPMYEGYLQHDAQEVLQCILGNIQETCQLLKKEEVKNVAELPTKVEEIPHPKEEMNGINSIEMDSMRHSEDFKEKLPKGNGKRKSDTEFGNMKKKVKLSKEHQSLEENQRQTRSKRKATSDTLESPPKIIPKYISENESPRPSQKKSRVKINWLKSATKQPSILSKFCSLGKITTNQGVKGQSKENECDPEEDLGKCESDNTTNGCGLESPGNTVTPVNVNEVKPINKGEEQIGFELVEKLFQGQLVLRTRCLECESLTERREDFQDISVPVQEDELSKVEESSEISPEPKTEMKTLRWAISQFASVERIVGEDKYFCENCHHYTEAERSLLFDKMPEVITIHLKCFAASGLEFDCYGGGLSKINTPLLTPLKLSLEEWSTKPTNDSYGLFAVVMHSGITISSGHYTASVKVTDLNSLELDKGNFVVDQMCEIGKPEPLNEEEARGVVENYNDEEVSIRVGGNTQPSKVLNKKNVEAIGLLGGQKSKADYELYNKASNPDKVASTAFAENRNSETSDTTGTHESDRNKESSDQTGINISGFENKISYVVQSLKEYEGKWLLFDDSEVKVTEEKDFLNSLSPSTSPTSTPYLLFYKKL
Phosphoglycerate kinase, glycosomal (Trypanosoma brucei brucei), sequence (P07378 whole entry, looked up): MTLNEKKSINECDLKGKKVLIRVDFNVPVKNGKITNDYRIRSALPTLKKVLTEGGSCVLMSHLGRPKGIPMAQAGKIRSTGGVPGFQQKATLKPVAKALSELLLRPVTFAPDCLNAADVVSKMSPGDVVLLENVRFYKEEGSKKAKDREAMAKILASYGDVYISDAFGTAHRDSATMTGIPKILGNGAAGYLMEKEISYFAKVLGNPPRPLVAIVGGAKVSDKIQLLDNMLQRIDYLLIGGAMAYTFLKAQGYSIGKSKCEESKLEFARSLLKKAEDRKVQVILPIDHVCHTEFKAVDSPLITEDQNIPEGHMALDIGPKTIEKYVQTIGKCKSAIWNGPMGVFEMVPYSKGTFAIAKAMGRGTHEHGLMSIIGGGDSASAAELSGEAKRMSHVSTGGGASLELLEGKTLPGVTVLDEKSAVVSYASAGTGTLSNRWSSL

`COc1cc(C(O)CO)ccc1OS(=O)(=O)O` (centres undefined): the Potency result in test [1], in test [2], in test [3], in test [4], in test [5] and in test [6] was “inactive” in each case.

In the case of `CNC(=O)[C@H]1O[C@@H](n2cnc3c(NCc4ccc(N)cc4)ncnc32)[C@H](O)[C@@H]1O`, the Potency result in test [1], in test [2], in test [3], in test [4], in test [5] and in test [6] was “inactive” each time.

With `C=CC(N)CCC(=O)O` (centres undefined), the Potency result in test [1], in test [2], in test [3], in test [4], in test [5] and in test [6] was “inactive” in each case.

`O=c1[nH]c2cc(Cl)c(Cl)cc2[nH]c1=O`: the Potency result in test [1], in test [2], in test [3], in test [4], in test [5] and in test [6] was “inactive” throughout.

As for `CC(COc1ccc(/C=C/c2ccccc2)cc1)[N+](C)(C)C` (centres undefined), the Potency entry in test [1], in test [2], in test [3], in test [4], in test [5] and in test [6] was “inactive” throughout.

Regarding `Nc1nc(Cl)nc2c1ncn2[C@@H]1O[C@H](COP(=O)(O)OP(=O)(O)OP(=O)(O)O)[C@@H](O)[C@H]1O`, the Potency in test [1] is 30.1 µM (active). The Potency result in test [2], in test [3], in test [4], in test [5] and in test [6] was “inactive” in each case.

`C=CC(C)=C[C@@]1(C)SC(=O)C(C)=C1O`: the Potency result in test [1], in test [2], in test [3], in test [4], in test [5] and in test [6] was “inactive” each time.

Take `O=C(O)CCCC[C@@H]1CCSS1`: the Potency result in test [1], in test [2], in test [3], in test [4], in test [5] and in test [6] was “inactive” in each case.

Turning to `CCN1/C(=C/C(C)=O)Sc2ccc(OC)cc21`, the Potency result in test [1], in test [2], in test [3], in test [4] and in test [5] was “inactive” throughout.

For the molecule `CN(C)c1ccc(/C=C2\C(=O)Nc3ccccc32)cc1`, the Potency result in test [1], in test [2], in test [3], in test [4], in test [5] and in test [6] was “inactive” throughout.

On to `NCCCS(=O)(=O)O`, for which the Potency result in test [1], in test [2], in test [3], in test [4] and in test [5] was “inactive” each time.

With `Nc1nc(SCc2ccc([N+](=O)[O-])cc2)c2ncn([C@@H]3O[C@H](CO)[C@@H](O)[C@H]3O)c2n1`, the Potency entry in test [1], in test [2], in test [3], in test [4], in test [5] and in test [6] was “inactive” throughout.

With `O=C(O)CC1CCCc2ccccc2C1O` (centres undefined), the Potency result in test [1], in test [2], in test [3], in test [4], in test [5] and in test [6] was “inactive” throughout.

For `N=C(N)SCCc1ccc(CCSC(=N)N)cc1`, the Potency result in test [1], in test [2], in test [3], in test [4] and in test [5] was “inactive” in each case.

Consider `Nc1nc(Cl)nc2c1ncn2[C@@H]1O[C@H](CO)[C@@H](O)[C@H]1O`, for which the Potency result in test [1], in test [2], in test [3], in test [4] and in test [5] was “inactive” throughout.

`CN1C2CCC1CC(OC(=O)C(O)c1ccccc1)C2` (centres undefined): the Potency entry in test [1], in test [2], in test [3], in test [4], in test [5] and in test [6] was “inactive” in each case.

For the molecule `CC(C)Cc1ccc([C@H](C)C(=O)O)cc1`, the Potency result in test [1], in test [2], in test [3], in test [4], in test [5] and in test [6] was “inactive” throughout.

`CCCCN1CCC(n2c(=O)[nH]c3ccccc32)CC1`: the Potency result in test [1], in test [2], in test [3], in test [4] and in test [5] was “inactive” throughout.

On to `Fc1cccc(/C=N/N=C/c2cccc(F)c2)c1`, for which the Potency result in test [1], in test [2], in test [3], in test [4], in test [5] and in test [6] was “inactive” in each case.

For the molecule `O=c1[nH]c2cc([N+](=O)[O-])c([N+](=O)[O-])cc2[nH]c1=O`, the Potency result in test [1], in test [2], in test [3], in test [4] and in test [5] was “inactive” throughout.

On to `CO/S(=N\S(=O)(=O)c1ccc(Cl)cc1)c1ccc([N+](=O)[O-])cc1` (centres undefined), for which the Potency result in test [1], in test [2], in test [3] and in test [5] was “inactive” in each case. The Potency in test [4] is 31.6 µM (active).

`O=C(CCCCCN1CCN(c2ccccc2-c2ccccc2)CC1)NC1CCCc2ccccc21` (centres undefined): the Potency entry in test [1], in test [2], in test [3] and in test [4] was “inactive” each time. The Potency was 15.8 µM (active) in test [5] and 20 µM (active) in test [6].

With `NC(=S)NCCC[C@H](N)C(=O)O`, the Potency entry in test [1], in test [2], in test [3], in test [4] and in test [5] was “inactive” in each case.

Regarding `CN1CCc2cc(NC(=O)Nc3cccnc3)ccc21`, the Potency entry in test [1], in test [2], in test [3], in test [4], in test [5] and in test [6] was “inactive” throughout.

In the case of `O=C(O)CC1CC(c2ccccc2)=NO1` (centres undefined), the Potency entry in test [1], in test [2], in test [3], in test [4] and in test [5] was “inactive” in each case.

Take `CC(N)C(=O)OC(C)(C)Cc1ccc(Cl)cc1` (centres undefined): the Potency result in test [1], in test [2], in test [3], in test [4], in test [5] and in test [6] was “inactive” throughout.

Consider `CC1CN(S(=O)(=O)c2cccc3cnccc23)CCN1` (centres undefined), for which the Potency entry in test [1], in test [2], in test [3], in test [4], in test [5] and in test [6] was “inactive” each time.

On to `Cc1cc(NC2CCCCC2)nc(-n2nc(C)cc2C)n1`, for which the Potency entry in test [1], in test [2], in test [3], in test [4] and in test [5] was “inactive” in each case.

On to `CC(C)CC(NP(=O)(O)O[C@@H]1O[C@@H](C)[C@H](O)[C@@H](O)[C@H]1O)C(=O)NC(Cc1c[nH]c2ccccc12)C(=O)O` (some centres undefined), for which the Potency entry in test [1], in test [2], in test [3], in test [4], in test [5] and in test [6] was “inactive” each time.
